According to PubChem BioAssay:
Values without a mark were called inactive. Activity calls are given as the source filed them.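 The calls were made as follows: active = mean inhibition over 43.08%, the solvent-only control mean plus 3 SD; inactive = the rest.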

The compounds below were run against Nuclear receptor coactivator 3 (Homo sapiens) (UniProt Q9Y6Q9) (assay: NCOA3 GAL4-fusion reporter inhibition – cell-based, luminescence, quadruplicate, confirmation (AID 588792;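 also: 0% = DMSO treated cells and 100% = gossypol at 36 µM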)). Conditions: HEK293 GAL4-SRC3 luciferase reporter, at 3.6 µM, active compounds read high.
Nuclear receptor coactivator 3 (Homo sapiens), sequence (Q9Y6Q9 whole entry, looked up, the tested form may be a part): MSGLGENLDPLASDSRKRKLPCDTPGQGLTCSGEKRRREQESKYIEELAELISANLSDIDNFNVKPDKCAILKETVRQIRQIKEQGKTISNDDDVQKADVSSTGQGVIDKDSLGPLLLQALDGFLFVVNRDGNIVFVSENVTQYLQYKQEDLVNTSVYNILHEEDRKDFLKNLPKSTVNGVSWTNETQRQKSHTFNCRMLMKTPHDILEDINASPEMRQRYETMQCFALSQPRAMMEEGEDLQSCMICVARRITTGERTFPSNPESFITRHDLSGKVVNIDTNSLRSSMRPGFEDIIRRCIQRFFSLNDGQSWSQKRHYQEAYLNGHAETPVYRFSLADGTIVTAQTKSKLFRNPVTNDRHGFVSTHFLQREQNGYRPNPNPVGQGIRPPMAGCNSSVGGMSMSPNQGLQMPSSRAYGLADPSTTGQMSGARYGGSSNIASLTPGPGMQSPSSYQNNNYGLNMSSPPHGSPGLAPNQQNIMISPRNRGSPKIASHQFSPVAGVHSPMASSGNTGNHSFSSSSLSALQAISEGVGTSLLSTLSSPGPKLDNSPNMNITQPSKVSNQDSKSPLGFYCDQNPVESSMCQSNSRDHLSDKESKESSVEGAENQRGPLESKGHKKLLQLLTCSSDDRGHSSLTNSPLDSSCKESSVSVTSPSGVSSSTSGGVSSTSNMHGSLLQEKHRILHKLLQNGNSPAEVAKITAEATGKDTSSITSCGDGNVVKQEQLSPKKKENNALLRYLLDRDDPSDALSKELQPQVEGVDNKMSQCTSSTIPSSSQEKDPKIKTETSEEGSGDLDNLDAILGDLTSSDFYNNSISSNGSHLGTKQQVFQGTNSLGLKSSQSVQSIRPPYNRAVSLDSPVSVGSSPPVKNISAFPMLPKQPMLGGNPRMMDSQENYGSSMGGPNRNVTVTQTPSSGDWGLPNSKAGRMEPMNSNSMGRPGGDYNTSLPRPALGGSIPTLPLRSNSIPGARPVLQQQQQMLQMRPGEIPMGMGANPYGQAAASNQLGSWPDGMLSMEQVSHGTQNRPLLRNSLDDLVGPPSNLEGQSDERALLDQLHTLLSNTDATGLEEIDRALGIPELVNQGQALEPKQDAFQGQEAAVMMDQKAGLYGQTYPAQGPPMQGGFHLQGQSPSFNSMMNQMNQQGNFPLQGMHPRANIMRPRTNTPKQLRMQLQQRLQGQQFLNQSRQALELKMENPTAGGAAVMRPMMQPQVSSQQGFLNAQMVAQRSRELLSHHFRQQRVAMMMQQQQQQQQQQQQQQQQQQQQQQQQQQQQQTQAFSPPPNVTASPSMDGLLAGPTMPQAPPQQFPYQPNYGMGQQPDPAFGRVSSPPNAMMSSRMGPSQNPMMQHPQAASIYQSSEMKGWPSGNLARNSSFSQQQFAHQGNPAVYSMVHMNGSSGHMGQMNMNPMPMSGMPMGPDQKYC

**Q.** With `CCc1cccc(CC)c1C(OC(C)=O)c1cccnc1` (centres undefined) as the compound, how does the inhibition read?
**A.** -15.7%

**Q.** For `CCC1C(=O)NCCN1C(=O)c1ccc2nc(Cc3ccc(OC)cc3)oc2c1` (centres undefined), which inhibition is on record?
**A.** -2.02%

**Q.** Which inhibition does the source give for `O=c1[nH]c(=O)n([C@H]2C[C@H](O)[C@@H](CO)O2)cc1Br` here?
**A.** 14.7%

**Q.** `C=CCn1c(SCC(=O)NC2CCCC2)nnc1-c1ccccn1` was tested. Which inhibition did it give?
**A.** -14.7%

**Q.** How did the inhibition turn out when `Cc1cccc(NC(=O)c2cc(-c3ccccn3)nc3ccccc23)c1C` was run?
**A.** -9.5%

**Q.** With `CC(=O)Nc1ccc(OCC(O)Cn2c3ccccc3c3ccccc32)c(C)c1` (centres undefined) as the compound, how does the inhibition read?
**A.** -0.56%

**Q.** With `COc1ccc(C(=O)Nc2ccc(N3CCN(C(=O)c4ccccc4C)CC3)cc2)cc1` as the compound, how does the inhibition read?
**A.** 28.4%

**Q.** For `Cc1cc(C)nc(/N=C(\N)Nc2ccc(OCCC(C)C)cc2)n1`, which inhibition is on record?
**A.** -1.86%

**Q.** How did the inhibition turn out when `CN(C)S(=O)(=O)c1cccc(-c2nn(-c3ccccc3)cc2/C=C(\C#N)c2nc3ccccc3[nH]2)c1` was run?
**A.** 1.73%

**Q.** How did the inhibition turn out when `O=C(NCc1ccccc1)c1c(Cl)nc(Cl)c(Cl)c1Cl` was run?
**A.** 42.1%

**Q.** For `CN1C/C(=C/c2cccnc2)C(=O)/C(=C/c2cccnc2)C1`, which inhibition is on record?
**A.** 23.5%

**Q.** With `O=C(c1cc2sccc2n1Cc1ccccc1)N1CCN(c2nc3ccccc3s2)CC1` as the compound, how does the inhibition read?
**A.** 2.32%

**Q.** Which inhibition does the source give for `CCOc1ccc(N(CC)C(=O)Cc2c(C(=O)O)n(C)c3ccccc23)cc1` here?
**A.** -8.28%

**Q.** Which inhibition does the source give for `CCC(=O)NC(c1cccs1)c1ccc2cccnc2c1O` (centres undefined) here?
**A.** 33.1%

**Q.** `O=C(N/N=C/c1c(O)ccc2ccccc12)c1ccc(CO)nc1` was tested. Which inhibition did it give?
**A.** 26.3%

**Q.** How did the inhibition turn out when `CCOc1cccc(/C=N/NC(=O)c2cc(-c3cccn3C)n[nH]2)c1O` was run?
**A.** 26%

**Q.** Which inhibition does the source give for `O=C1c2cccc(NCCNCCO)c2C(=O)c2cccc(NCCNCCO)c21` here?
**A.** -30.9%

**Q.** With `CC(C)(C)OC(=O)NCc1ccc(CNC(=O)c2[nH]cnc2C(=O)NC2CCN(C(=O)OC(C)(C)C)CC2)cc1` as the compound, how does the inhibition read?
**A.** 4.73%

**Q.** How did the inhibition turn out when `O=C(c1ccc(Cl)cc1)C(Cn1cncn1)C(Sc1ccccc1)c1ccccc1` (centres undefined) was run?
**A.** 14.8%

**Q.** For `Cc1cccc(OCC(=O)NCC(=O)N/N=C/c2ccc(O)cc2O)c1`, which inhibition is on record?
**A.** 15.4%

**Q.** `CCCn1c(N)c(C(=O)CSc2ncc(C(F)(F)F)cc2Cl)c(=O)[nH]c1=O` was tested. Which inhibition did it give?
**A.** 14.6%

**Q.** Which inhibition does the source give for `COc1cc(C2C(C#N)=C(SC)NC3=C2C(=O)CCC3)ccc1O` (centres undefined) here?
**A.** 20.9%

**Q.** Which inhibition does the source give for `COc1ccc(-c2cc(C(=O)N3CCN(c4ncccn4)CC3)c3ccccc3n2)c(OC)c1` here?
**A.** 0.79%

**Q.** How did the inhibition turn out when `N#CCc1c[nH]c2ccc([N+](=O)[O-])cc12` was run?
**A.** 24%

**Q.** For `COc1ccc(-c2cc(C(=O)NNC(=S)NC(=O)c3c(-c4ccccc4)noc3C)[nH]n2)cc1`, which inhibition is on record?
**A.** 6.16%

**Q.** With `COc1c(Cl)cc(Cl)cc1/C=C/C(=O)c1ccc(NC(=O)c2cccs2)cc1` as the compound, how does the inhibition read?
**A.** 48.7% (active)

**Q.** For `O=C(CSc1nnc(COc2ccc(Cl)cc2)o1)N1CCOCC1`, which inhibition is on record?
**A.** -3.82%

**Q.** `CCC(=O)NC(c1cccs1)c1cc(Cl)c2cccnc2c1O` (centres undefined) was tested. Which inhibition did it give?
**A.** 20.9%

**Q.** `COc1ccc(C(=O)/C=C/c2cc(OC)c(O)c(OC)c2)c(F)c1` was tested. Which inhibition did it give?
**A.** 26.6%

**Q.** With `COc1ccc(-n2c(-c3ccc(Br)cc3)c[n+]3c2CCCCC3)cc1` as the compound, how does the inhibition read?
**A.** -0.37%

**Q.** How did the inhibition turn out when `Cc1cccc(OC(=O)NCCOC(=O)N(O)c2ccc(Cl)cc2)c1` was run?
**A.** 4.94%

**Q.** How did the inhibition turn out when `C#CCOCCOCCOCCNc1nc(N2CCN(C(=O)Cn3cc(CCCN=C(N)N)nn3)CC2)nc(N2CCN(C(=O)[C@H](C)n3cc(CCCN=C(N)N)nn3)CC2)n1` was run?
**A.** 3.42%

**Q.** `CCCNc1nc(OC(C(F)(F)F)C(F)(F)F)nc(OC(C(F)(F)F)C(F)(F)F)n1` was tested. Which inhibition did it give?
**A.** 7.26%

**Q.** Which inhibition does the source give for `C=C(C(=O)c1ccccc1)C(CC(=O)c1ccccc1)c1ccccc1` (centres undefined) here?
**A.** 25.9%

**Q.** With `COC(=O)c1ccc(S(=O)(=O)NCc2ccc(S(N)(=O)=O)cc2)o1` as the compound, how does the inhibition read?
**A.** -5.84%

**Q.** How did the inhibition turn out when `CCc1ccc(CN(C)C(=O)c2cc(COc3cccc4cnccc34)on2)cc1` was run?
**A.** 18.4%

**Q.** `Cc1ccc(S(=O)(=O)CCC(=O)N2CCN(c3ccc(Cl)cc3)CC2)cc1` was tested. Which inhibition did it give?
**A.** -1.83%

**Q.** `COc1cc(C(F)(F)F)c(C(=O)N(C)Cc2cc(Cl)cc(Cl)c2)cn1` was tested. Which inhibition did it give?
**A.** -10.3%

**Q.** Which inhibition does the source give for `Cc1cc(C(C)(C)C)cc(C)c1Cn1c2[n+](c3ccc(C(F)(F)F)cc31)CCCCC2` here?
**A.** 11%
